Measurements published in PubChem BioAssay (NCATS).
Inconclusive results are not listed. Activity calls are given as the source filed them. The call rests on the fitted dose curve; in most records, active means well fitted inhibition curve with a large enough effect; inconclusive means small, poorly fitted or top-dose-only effect; inactive means flat fitted curve, though single readings scatter.

target: Calcium and integrin-binding protein 1 (Homo sapiens) (UniProt Q99828); assay: Primary qHTS for Identification of Calcium Integrin Binding Protein 1 (CIB1) Competitor (AID 1508620); settings: CIB1-GST / FITC-alphaIIb peptide fluorescence polarization; series mostly up to 114 µM; activity change, negative = inhibition: at the top concentration; further: top concentration of the series differs between compounds
Sequence (Q99828 whole entry, looked up): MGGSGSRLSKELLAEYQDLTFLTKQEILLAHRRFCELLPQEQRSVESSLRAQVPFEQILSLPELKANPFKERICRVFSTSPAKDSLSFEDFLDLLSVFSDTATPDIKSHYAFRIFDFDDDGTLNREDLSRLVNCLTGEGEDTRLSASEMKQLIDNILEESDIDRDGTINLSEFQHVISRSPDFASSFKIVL
Outline: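 Fluorescence polarization competition: GST-tagged CIB1 (1 uM final) preincubated with compound 15 min at room temperature, then FITC-labelled alphaIIb peptide (100 nM final) added. After 15 min at room temperature, polarization read at Ex 480/Em 540.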
On the % scale 0 is the no-effect control and ±100 the full control effect.

SMILES | activity change, negative = inhibition | Potency
NC(=O)C1CCN(c2cc(-c3ccc4c(c3)OCCCO4)ncn2)CC1 | 1.3% (inactive) | 
Cc1ccc(NS(=O)(=O)c2cc3c(cc2Cl)NC(=O)C3)cc1C | -1.13% (inactive) | 
Clc1cccc(-c2nc(-c3ccc(-c4nn[nH]n4)cc3)no2)c1 | -16.1% (inactive) | 
O=C(Nc1nc2cc(C(F)(F)F)ccc2s1)c1ccc(-c2cccc([N+](=O)[O-])c2)o1 | 1.09% (inactive) | 
Cc1cc(NS(=O)(=O)c2cc3c(cc2F)NC(=O)CC3)ccc1F |  | inactive
O=S(=O)(NC1CCN(S(=O)(=O)c2ccc3c(c2)OCCO3)CC1)c1c(F)cccc1F | 0.641% (inactive) | 
Fc1cc(Nc2nc(-c3ccncc3)nc3ccccc23)ccc1-c1cn[nH]c1 | 3.07% (inactive) | 
O=C(Nc1ccc2c(c1)OCCO2)c1ccc(-c2nc3ccccc3[nH]2)cc1 | 1.12% (inactive) | 
Cc1cccc(CNc2ccnc(-c3cc(C(F)(F)F)cc(C(F)(F)F)c3)n2)c1 | 3.85% (inactive) | 
O=S(=O)(c1ccc2c(c1)OCCO2)N1CCN(S(=O)(=O)c2ccccc2Cl)CC1 | -1.87% (inactive) | 
N=c1c2c(ccn1-c1ccccc1)Oc1ccc3ccccc3c1C2c1ccccc1 (configuration not stated) | 1.52% (inactive) | 
Cc1ccnc(NC(=S)N2CCN(c3cccc(C(F)(F)F)c3)C2)c1 | 0.285% (inactive) | 
CCn1cnc2c(NCc3cccnc3)nc(C#N)nc21 | 3.43% (inactive) | 
Cc1cc(C)nc(NC(=S)N2CCN(c3cccc(C#N)c3)CC2)c1 | -8.64% (inactive) | 
O=S(=O)(c1cccc(O)c1)N1CCN(S(=O)(=O)c2c(F)cccc2F)CC1 | 4.37% (inactive) | 
Nc1c(-c2ccncc2)cc[nH]c1=O | -16.6% (inactive) | 
O=C(Cc1ccc(Cl)c(Cl)c1)Nc1ccc(S(=O)(=O)Nc2cncnc2)cc1 | -19.8% (inactive) | 
